According to the supplement of paper PMC11732987, “Enantioselective OTUD7B fragment discovery through chemoproteomics screening and high-throughput optimisation” (Communications Chemistry, 2025):

Experiments:
Assay in all cases: log2 ratio of Biotin-Ahx-Ub-VS probe labelling (fragment/DMSO); higher = less target engagement (more negative = stronger competition), active = hit call of the paper (q ≤ 0.05, log2 ratio ≤ -1)
Conditions in all cases: compound concentration: 200 uM; treatment time: 3 h
[1] = biological target: T1, ALG13 (UniProt Q9NP73)
T1 sequence (whole entry): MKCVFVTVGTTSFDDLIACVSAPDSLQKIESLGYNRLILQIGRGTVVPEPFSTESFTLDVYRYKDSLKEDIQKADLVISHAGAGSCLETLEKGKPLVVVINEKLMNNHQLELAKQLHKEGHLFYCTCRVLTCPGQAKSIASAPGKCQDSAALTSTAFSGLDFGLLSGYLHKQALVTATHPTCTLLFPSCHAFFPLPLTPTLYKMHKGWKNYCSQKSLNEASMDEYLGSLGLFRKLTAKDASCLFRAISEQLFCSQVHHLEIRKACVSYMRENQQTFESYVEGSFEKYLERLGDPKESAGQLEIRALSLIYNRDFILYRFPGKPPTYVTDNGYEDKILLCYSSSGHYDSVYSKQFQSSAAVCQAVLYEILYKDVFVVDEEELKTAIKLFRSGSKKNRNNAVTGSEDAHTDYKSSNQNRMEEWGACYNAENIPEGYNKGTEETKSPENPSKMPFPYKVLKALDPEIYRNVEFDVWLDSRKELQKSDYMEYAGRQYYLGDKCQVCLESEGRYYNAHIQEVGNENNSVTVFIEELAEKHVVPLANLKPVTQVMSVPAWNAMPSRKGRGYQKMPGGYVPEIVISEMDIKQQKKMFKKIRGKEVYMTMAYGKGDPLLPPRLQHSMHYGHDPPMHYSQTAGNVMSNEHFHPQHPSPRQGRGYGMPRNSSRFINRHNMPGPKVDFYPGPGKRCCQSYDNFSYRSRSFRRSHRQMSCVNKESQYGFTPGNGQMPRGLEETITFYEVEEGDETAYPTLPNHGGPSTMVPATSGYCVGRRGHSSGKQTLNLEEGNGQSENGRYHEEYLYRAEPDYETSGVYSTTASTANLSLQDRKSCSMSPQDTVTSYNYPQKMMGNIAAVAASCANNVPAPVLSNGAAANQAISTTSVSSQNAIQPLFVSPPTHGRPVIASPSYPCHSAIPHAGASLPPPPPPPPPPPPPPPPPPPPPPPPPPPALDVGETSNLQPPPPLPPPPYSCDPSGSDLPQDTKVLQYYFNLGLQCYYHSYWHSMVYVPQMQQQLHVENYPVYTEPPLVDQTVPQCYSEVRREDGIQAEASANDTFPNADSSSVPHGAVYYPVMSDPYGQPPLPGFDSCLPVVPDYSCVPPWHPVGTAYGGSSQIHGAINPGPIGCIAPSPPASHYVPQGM
Procedure, shortened: (§1)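 Average log2 ratios of fragment over vehicle were obtained by unpaired t-test from global-median-normalised Spectronaut label-free quantities. Proteins with ≥2 unique peptides were included. HEK293T lysate (495 µg per sample) was treated in triplicate with fragment at 200 µM or vehicle for 3 h, then with Biotin-Ahx-Ub-VS at 0.5 µM final for 1 h, and labelled DUBs were NeutrAvidin-enriched and run by diaPASEF LC-MS/MS.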

[2] = biological target: ATXN3 (UniProt P54252)
Sequence of ATXN3 (P54252 whole entry): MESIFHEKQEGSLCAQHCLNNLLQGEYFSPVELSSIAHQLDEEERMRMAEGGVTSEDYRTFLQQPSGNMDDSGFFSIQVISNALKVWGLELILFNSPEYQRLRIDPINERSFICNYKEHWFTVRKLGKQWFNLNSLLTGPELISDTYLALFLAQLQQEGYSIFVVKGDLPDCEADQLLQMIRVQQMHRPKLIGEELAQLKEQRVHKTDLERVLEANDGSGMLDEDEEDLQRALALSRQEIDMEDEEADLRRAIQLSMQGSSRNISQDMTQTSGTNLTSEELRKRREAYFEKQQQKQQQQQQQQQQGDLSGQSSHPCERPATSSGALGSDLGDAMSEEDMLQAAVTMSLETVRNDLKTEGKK
Procedure, shortened: as §1

[3] = biological target: T2, BAP1 (UniProt Q92560)
T2 sequence (whole entry): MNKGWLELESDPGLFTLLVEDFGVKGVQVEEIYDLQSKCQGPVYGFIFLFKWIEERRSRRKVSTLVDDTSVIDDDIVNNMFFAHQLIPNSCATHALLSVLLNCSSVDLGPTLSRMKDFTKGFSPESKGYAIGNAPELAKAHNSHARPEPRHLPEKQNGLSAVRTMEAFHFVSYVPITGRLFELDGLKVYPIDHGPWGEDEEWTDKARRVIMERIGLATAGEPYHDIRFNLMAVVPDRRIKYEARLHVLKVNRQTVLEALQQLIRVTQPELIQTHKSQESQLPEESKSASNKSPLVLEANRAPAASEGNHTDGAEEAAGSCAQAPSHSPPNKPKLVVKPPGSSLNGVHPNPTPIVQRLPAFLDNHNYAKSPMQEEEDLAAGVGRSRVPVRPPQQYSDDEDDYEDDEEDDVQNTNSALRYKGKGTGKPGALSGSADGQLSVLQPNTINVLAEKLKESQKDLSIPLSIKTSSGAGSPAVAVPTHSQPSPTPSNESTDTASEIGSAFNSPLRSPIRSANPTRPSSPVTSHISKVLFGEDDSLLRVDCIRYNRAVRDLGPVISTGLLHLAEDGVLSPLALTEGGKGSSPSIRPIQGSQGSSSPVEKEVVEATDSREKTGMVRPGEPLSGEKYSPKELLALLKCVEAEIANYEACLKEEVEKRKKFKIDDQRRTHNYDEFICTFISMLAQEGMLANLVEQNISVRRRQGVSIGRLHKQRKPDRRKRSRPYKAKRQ
Procedure, shortened: as §1

[4] = biological target: EIF3F (UniProt O00303)
Sequence of EIF3F (O00303 whole entry): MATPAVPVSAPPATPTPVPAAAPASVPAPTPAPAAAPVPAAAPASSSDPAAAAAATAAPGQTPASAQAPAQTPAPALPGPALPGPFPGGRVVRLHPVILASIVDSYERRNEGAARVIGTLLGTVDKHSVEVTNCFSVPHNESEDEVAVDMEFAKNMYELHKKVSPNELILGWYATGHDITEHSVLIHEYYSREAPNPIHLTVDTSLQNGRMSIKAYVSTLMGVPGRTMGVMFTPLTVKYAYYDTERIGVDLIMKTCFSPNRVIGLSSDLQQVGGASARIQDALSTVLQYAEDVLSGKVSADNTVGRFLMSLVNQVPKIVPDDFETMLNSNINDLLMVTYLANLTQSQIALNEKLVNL
Procedure, shortened: as §1

[5] = biological target: EIF3H (UniProt O15372)
Sequence of EIF3H (O15372 whole entry): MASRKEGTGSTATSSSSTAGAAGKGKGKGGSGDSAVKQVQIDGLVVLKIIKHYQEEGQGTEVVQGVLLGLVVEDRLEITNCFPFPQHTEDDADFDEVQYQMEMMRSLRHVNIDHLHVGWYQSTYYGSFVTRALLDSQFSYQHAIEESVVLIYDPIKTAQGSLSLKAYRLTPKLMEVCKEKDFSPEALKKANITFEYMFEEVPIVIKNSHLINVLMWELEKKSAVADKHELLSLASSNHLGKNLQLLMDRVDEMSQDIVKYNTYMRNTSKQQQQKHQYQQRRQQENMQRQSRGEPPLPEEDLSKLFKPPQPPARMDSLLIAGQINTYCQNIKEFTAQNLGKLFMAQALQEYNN
Procedure, shortened: as §1

[6] = biological target: T3, FAM105A (UniProt Q9NUU6)
T3 sequence (whole entry): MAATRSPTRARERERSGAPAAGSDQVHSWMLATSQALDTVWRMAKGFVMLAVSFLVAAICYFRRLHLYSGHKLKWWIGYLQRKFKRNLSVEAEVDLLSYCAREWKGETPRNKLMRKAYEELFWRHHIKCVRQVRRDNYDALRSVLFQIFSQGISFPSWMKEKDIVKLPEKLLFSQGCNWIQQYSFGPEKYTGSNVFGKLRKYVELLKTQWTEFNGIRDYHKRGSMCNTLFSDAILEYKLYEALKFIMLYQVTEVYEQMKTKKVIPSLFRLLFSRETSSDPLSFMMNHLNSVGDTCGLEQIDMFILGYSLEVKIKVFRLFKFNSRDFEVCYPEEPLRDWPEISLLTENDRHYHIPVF
Procedure, shortened: as §1

[7] = biological target: OTUB1 (UniProt Q96FW1)
Sequence of OTUB1 (Q96FW1 whole entry): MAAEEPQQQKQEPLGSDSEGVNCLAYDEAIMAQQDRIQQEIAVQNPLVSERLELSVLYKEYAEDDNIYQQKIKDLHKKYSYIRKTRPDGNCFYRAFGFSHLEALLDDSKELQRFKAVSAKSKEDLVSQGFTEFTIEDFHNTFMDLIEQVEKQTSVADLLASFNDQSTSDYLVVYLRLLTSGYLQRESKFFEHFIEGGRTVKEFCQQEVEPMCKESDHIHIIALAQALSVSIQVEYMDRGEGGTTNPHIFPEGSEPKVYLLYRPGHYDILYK
Procedure, shortened: as §1

[8] = biological target: T4, OTUD4 (UniProt Q01804)
T4 sequence (whole entry): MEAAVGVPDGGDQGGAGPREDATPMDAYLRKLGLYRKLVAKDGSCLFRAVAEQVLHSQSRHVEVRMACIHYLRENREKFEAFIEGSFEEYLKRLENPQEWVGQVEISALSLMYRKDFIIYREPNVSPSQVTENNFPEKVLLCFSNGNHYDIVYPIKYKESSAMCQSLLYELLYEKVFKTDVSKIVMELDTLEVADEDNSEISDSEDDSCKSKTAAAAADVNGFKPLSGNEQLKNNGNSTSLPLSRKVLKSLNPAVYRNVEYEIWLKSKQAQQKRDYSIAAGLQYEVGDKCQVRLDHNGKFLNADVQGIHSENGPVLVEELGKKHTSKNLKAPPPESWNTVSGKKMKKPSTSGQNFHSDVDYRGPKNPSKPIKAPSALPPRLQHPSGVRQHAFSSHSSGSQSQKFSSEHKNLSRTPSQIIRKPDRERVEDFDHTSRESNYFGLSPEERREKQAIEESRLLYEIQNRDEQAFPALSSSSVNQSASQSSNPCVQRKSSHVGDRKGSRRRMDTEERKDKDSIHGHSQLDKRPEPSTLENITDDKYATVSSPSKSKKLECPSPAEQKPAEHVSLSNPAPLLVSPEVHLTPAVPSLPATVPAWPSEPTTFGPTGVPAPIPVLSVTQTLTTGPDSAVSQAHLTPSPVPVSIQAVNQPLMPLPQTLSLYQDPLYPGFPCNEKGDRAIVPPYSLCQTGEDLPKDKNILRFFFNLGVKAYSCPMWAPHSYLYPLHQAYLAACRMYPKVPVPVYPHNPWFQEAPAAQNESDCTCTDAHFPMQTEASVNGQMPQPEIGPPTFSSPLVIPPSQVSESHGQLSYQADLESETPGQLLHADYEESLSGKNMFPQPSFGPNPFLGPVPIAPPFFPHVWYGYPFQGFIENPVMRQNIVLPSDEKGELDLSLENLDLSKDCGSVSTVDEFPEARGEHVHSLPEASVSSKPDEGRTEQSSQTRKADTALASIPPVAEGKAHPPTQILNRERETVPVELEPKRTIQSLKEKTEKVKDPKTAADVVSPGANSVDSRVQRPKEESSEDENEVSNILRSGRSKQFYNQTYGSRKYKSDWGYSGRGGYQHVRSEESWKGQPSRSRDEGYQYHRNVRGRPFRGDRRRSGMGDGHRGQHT
Procedure, shortened: as §1

[9] = biological target: T5, OTUD5 (UniProt Q96G74)
T5 sequence (whole entry): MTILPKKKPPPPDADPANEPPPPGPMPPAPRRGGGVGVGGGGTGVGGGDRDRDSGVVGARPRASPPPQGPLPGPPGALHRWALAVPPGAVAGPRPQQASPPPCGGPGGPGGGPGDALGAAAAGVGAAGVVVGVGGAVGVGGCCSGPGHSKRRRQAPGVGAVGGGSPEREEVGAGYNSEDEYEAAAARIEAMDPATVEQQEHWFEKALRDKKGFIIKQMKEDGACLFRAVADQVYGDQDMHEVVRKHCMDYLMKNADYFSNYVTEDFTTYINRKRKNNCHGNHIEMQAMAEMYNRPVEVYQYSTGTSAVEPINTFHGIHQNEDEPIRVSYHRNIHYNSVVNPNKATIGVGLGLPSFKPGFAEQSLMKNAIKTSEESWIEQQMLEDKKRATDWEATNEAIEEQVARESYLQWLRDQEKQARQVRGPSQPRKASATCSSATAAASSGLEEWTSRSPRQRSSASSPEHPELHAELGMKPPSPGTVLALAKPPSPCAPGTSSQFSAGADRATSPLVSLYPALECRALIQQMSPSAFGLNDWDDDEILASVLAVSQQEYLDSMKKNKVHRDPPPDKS
Procedure, shortened: as §1

Measured: log2 ratio of Biotin-Ahx-Ub-VS probe labelling

O=C(CCl)N1CCCN(C(=O)c2ccc(Cl)cc2)CC1
inactive: [1] -0.303 | [2] -0.712 | [3] -0.719 | [4] -0.31 | [5] 0.393 | [6] 0.113 | [7] -0.428 | [8] -0.424 | [9] -0.688
